The list is not random: actives were taken first. Their share in the collection is about 3.6%.
TRHR agonist: TRH receptor (human) agonism. P34981. TRHR cells, calcium flux fluo-8, FDSS agonist mode. activation, % at 2 µM. 360,000 tested, 0.18% active. AID 493084; also: 0% is about no effect
Target sequence (P34981 whole entry, looked up): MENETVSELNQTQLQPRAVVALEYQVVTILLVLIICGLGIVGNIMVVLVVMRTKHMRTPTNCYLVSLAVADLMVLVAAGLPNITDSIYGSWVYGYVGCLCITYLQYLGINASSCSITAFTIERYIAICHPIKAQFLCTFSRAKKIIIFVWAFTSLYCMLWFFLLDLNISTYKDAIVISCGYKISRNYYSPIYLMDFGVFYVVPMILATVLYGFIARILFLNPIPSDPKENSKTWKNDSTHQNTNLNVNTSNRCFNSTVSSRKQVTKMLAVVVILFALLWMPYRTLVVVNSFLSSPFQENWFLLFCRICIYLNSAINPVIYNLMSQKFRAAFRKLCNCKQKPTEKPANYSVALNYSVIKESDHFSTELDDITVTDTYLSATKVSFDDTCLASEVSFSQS
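In this calcium-flux screen, cells bearing human TRHR are dye-loaded with fluo-8, baselined for 10 cycles, then exposed to library compounds; positive kinetic calcium responses during the agonist phase mark hits, with TRH as control.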
TRHR enhancer: allosteric enhancers of human TRH receptor; 360,000 tested, 0.66% active; P34981; TRHR cells, fluo-8 calcium fluorescence, EC20 TRH enhancement; enhancement, % at 2 µM; in the data active = enhancement above about 30%; also: 0% is about no effect
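Enhancer read-out: after compound pinning and an initial kinetic agonist-mode read, an EC20 of TRH (10 nM final) was injected and fluo-8 calcium signal (Ex 480/Em 530) followed at 1 s/cycle for 100 cycles in TRHR-expressing cells.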
D1 antag: blocks dopamine activation of the human D1 receptor; HEK293 TREx D1 cells, calcium flux, dopamine EC80; hits give low values; activity change, negative = inhibition, % at 10 µM; 360,000 tested, 3.2% active; AID 504652; in the data active = activity change below about -30%; also: % is scaled to controls: 0 for no effect and ±100 for the full control effect
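Kinetic fluorescence of a calcium dye serves as the read-out. D1-expressing Hek293 Trex cells, induced overnight at 30 C, are exposed to compound for 180 s before an EC80 dopamine addition, then read 180 s further.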
D1 PAM: human D1 dopamine receptor positive modulation; 360,000 tested, 0.036% active; potentiation, % at 10 µM; HEK293 TREx D1 cells, calcium flux, dopamine EC20 potentiation; P21728; in the data active = potentiation above about 30%; also: 0% is about no effect
D1 ag: activates the human D1 dopamine receptor | P21728 | HEK293 T-REx D1 cells, calcium flux, agonist mode | activation, % at 2 µM | 360,000 tested, 1% active | AID 504660; also: 0% is about no effect
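Agonism was scored from calcium flux recorded over 180 s (1 read/s) after pintool compound addition, following a 10-cycle baseline. Cells were inducible force-coupled HEK293 TREx D1, plated overnight at 30 C and loaded with no-wash calcium dye.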
LDHA inh: inhibitors of human lactate dehydrogenase A | P00338 | 480,000 tested, 0.15% active | purified LDHA, NADH/diaphorase-resazurin fluorescence; hits give low values | activity change, % (values are at about 110 or 230 µM); in the data active = activity change below about -30%;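 also: plate controls were DMSO wells for no effect and wells without enzyme for full effect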
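Human LDH5 at 2 nM final in Tris HCl pH 7.4 with 0.06 mM NADH and 0.2 mM pyruvate, reacted 5 minutes at room temperature. Remaining NADH coupled via diaphorase/resazurin; resorufin fluorescence read at 0 and 20 minutes, normalized to enzyme-free and DMSO wells.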
Active calls of the source: *; nt = no result shown. Rule as the data show it, unless noted: active = activation above about 30%; inactive = the rest.

SMILES | TRHR agonist | TRHR enhancer | D1 antag | D1 PAM | D1 ag | LDHA inh
Cc1ccc(NC(=O)CSc2nc3n[nH]c(C)c3c(=N)n2-c2cccc(C)c2)cc1 | -0.6 | 0.9 | -3.4 | -0.8 | 1.2 | -11.9
COC(=O)c1ccc(C2CC(=O)Nc3c2cc(Br)c2ccccc32)cc1 (stereo unspecified) | nt | nt | nt | nt | nt | -35.0*
Nc1c(S(=O)(=O)c2cccc(Cl)c2)c2nc3ccccc3nc2n1/N=C/c1ccc(O)c(O)c1 | 0.8 | 1.0 | -33.9* | -4.9 | 0.6 | nt
Cn1nc(C(=O)Nc2ccccc2C(=O)NCC(F)(F)F)c2ccccc2c1=O | nt | nt | nt | nt | nt | 10.1
CNc1ncc(Cc2ccccc2)s1 | 0.6 | -0.1 | -52.7* | -5.1 | 2.6 | -1.0
CN(C(=O)COC(=O)c1ccc(-c2ccc(O)cc2)cc1)C1CCS(=O)(=O)C1 (stereo unspecified) | 0.1 | 2.9 | -46.1* | -3.8 | 3.6 | -1.3
O=C(O)c1ccc(Cl)c(S(=O)(=O)Nc2ccccc2C(=O)Nc2ccc(Cl)cc2)c1 | -0.9 | -8.4 | -1.1 | -0.8 | 1.1 | -37.9*
CCCC(=O)Nc1cc2c(cc1Sc1ccccc1Cl)n(C)c(=O)n2C | nt | nt | nt | nt | nt | 10.3
COc1cc(/C=C2\CC/C(=C\c3ccc(OCCO)c(OC)c3)C2=O)ccc1OCCO | 113.6* | 27.9 | 0.5 | -1.5 | 99.3* | -5.9
CC(C)c1ccc(OCC(=O)Nc2ccncc2)cc1 | -2.2 | -6.0 | -33.7* | 0.4 | 18.4 | -7.8
CC1CCCN(C(=O)CSc2nc3ccccc3c(=O)[nH]2)C1 (stereo unspecified) | nt | nt | nt | nt | nt | 3.8
O=C(COC(=O)c1ccc(Cl)c([N+](=O)[O-])c1)NC1CCCC1 | -0.7 | -4.6 | -23.7 | -4.5 | 0.8 | -3.5
O=C(CCC1CCN(C(=O)c2ccco2)CC1)NCc1ccc(F)cc1 | -0.3 | -6.3 | -49.9* | -15.1 | 0.3 | -3.0
N#C/C(=C/c1cccc2c1OCCCO2)c1nc2cc(C(F)(F)F)ccc2s1 | nt | nt | nt | nt | nt | 11.0
Cc1ccc(N=C2NN=C(c3cc(C)n(CC4CCCO4)c3C)CS2)cc1C (stereo unspecified) | nt | nt | nt | nt | nt | -7.5
Cc1ccc(OCC(=O)Nc2ccc3[nH]c(=O)sc3c2)cc1 | -1.5 | 21.4 | -27.0 | -3.1 | 10.4 | 3.7
O=C(NC(=S)N1CCCCCC1)c1ccccc1 | 0.1 | -6.8 | -0.4 | -4.5 | -0.7 | -2.3
Cc1csc2c(N3CCN(S(=O)(=O)c4ccc(Cl)cc4)CC3)ncnc12 | 0.1 | 1.6 | -34.8* | -3.4 | 3.6 | -9.4
O=C1/C(=C/c2cccc(O)c2)SC(=S)N1CC1CCCO1 (stereo unspecified) | 0.9 | 0.7 | -24.4 | -13.7 | 1.7 | -1.4
CCC1CN(C(=O)Nc2cccc3c2CCCC3)c2cc(C)ccc2O1 (stereo unspecified) | -0.2 | -2.2 | -59.9* | -1.6 | 0.1 | 6.7
COc1cc(NC(=O)c2ccc(C)cc2)ccc1NC(=O)c1cc2ccccc2o1 | -0.7 | -3.6 | 3.7 | -6.3 | 4.4 | -7.5
CCCn1ncc([C@@H]2C[C@H]3CN(Cc4cccc(Cl)c4)C(=O)[C@]34CCCN24)c1C | -1.6 | -4.9 | -31.0* | -0.2 | 0.0 | -0.9
Cc1ccc(C)c(N2CCN(C(=O)c3ccc(CS(=O)c4ccc(Cl)cc4)o3)CC2)c1 (stereo unspecified) | nt | nt | nt | nt | nt | -0.3
COc1cccc(/C=C/C(=O)c2ccc(NS(=O)(=O)c3ccc(C)cc3)cc2)c1 | -0.1 | 4.9 | -59.7* | -4.5 | 2.5 | -6.7
COc1cccc(CC2(CO)CCCN(C/C=C/c3ccccc3OC)C2)c1 (stereo unspecified) | -1.2 | 10.2 | 18.8 | -4.0 | 32.8* | -4.1
COc1ccc(S(=O)(=O)Nc2ccc(-c3cn4c(C)csc4n3)cc2)cc1 | -0.7 | 2.2 | -72.3* | -4.5 | 1.2 | 2.2
COc1cc(/C=C2\SC(=Nc3ccccc3)NC2=O)cc(Cl)c1O | 150.2* | 20.4 | 5.3 | -2.2 | 156.6* | 9.4
COc1ccc(CSCCNC(=S)Nc2ccccc2)cc1Cl | -0.1 | -3.1 | -33.2* | -7.6 | 17.9 | -0.2
Cc1nnc(N2C(=O)C(O)=C(C(=O)c3ccco3)C2c2ccc(C(C)(C)C)cc2)s1 (stereo unspecified) | 8.4 | -1.9 | 2.7 | -4.9 | 27.6 | 1.0
Cc1ccc(CNC2C3CC4CC(C3)CC2C4)s1 (stereo unspecified) | nt | nt | nt | nt | nt | -7.8
